# Inconclusive results are not listed. Entries that show only a call come without a potency. Calls of active or inactive are those of the source. Calls follow the shape of the dose curve; as a rule, active = well fitted inhibition curve with a large enough effect; inconclusive = small, poorly fitted or top-dose-only effect; inactive = flat fitted curve, though single readings scatter.
# Experiments:
# UISO = assay: qHTS assay to identify novel small-molecules to repurpose for Merkel cell carcinoma treatment (AID 1296009); settings: MCC and control cell lines, CellTiter-Glo viability, 72 h; series mostly up to 46 µM; also: nearly all actives have a fitted effect of over 60% in size
# Outline: (§1)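 After compound transfer in DMSO, plates were kept 72 hr at 37 degree celsius. Luminescent ATP signal from CellTiter-Glo served as viability measure, normalized against DMSO and no-cell controls.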
# WaGa = assay: as above; settings: MCC and control cell lines, CellTiter-Glo viability, 72 h; series mostly up to 46 µM
# Outline: as §1
# Potency is read from the fitted curve at half-maximal effect.
SMILES,Potency (UISO),Potency (WaGa)
OC[C@H]1O[C@@H](Oc2cc(O)cc(C=Cc3ccc(O)cc3)c2)[C@H](O)[C@@H](O)[C@H]1O,inactive,inactive
O=C1NC(=O)C(=Cc2ccc(-c3ccc(F)cc3)o2)S1,inactive,inactive
O=C(Nc1c(Cl)cncc1Cl)c1ccc(OC(F)F)c(OCC2CC2)c1,inactive,inactive
COC(=O)N[C@H](C(=O)N1CCC[C@@H]1c1ncc(-c2ccc(-c3ccc(-c4cnc([C@@H]5CCCN5C(=O)[C@@H](NC(=O)OC)C(C)C)[nH]4)cc3)cc2)[nH]1)C(C)C,inactive,inactive
O=C1c2c(O)cc(O)cc2O[C@H](c2cc(O)c(O)c(O)c2)[C@H]1O,inactive,2.35 µM (active)
O=c1cc(N2CCOCC2)oc2c(-c3cccc4c3sc3ccccc34)cccc12,inactive,inactive
Cc1ccc(/C=N/NC(=O)c2ccccc2Oc2ccccc2)o1,inactive,inactive
CCCCCCCCCCCC1=C(O)C(=O)C=C(O)C1=O,inactive,2.96 µM (active)
CC(=NNC(=S)N1CCC1)c1ccccn1,0.0033 µM (active),0.0007 µM (active)
Nc1ncnc2c1ncn2[C@@H]1O[C@H](CO)C[C@@H]1O,inactive,14.8 µM (active)
CC[C@H]1OC(=O)[C@H](C)C(=O)[C@H](C)[C@@H](O[C@H]2O[C@H](C)C[C@H](N(C)C)[C@@H]2O)[C@](C)(OC)C[C@@H](C)C(=O)[C@H](C)[C@H]2N(CCCCn3cnc(-c4cccnc4)c3)C(=O)O[C@]12C,inactive,inactive
CCOC(CN1C(=O)[C@](CC(=O)Nc2ccc(C)cc2)(NC(=O)Nc2ccc(C)cc2)c2ccccc21)OCC,inactive,inactive
NC1CCC(Nc2nc(Nc3ccc(C(=O)N4CCCCC4)cc3)c3ncn(-c4cccc(F)c4)c3n2)CC1 (stereo not given),inactive,inactive
COc1ccc(-n2c(C)c([N+](=O)[O-])c3ccc(O)cc32)cc1,inactive,inactive
COc1ccc(-c2coc3cc(O)ccc3c2=O)cc1,inactive,inactive
